Bioassay records: PubChem, Broad Institute
The full list was thinned out, with hits kept by preference.
Tg IFNy HTS: inhibitors of Toxoplasma gondii growth with IFN-gamma | Toxoplasma gondii growth in IFN-gamma-treated host cells; stronger effect = lower value | activity change, negative = inhibition, % (no concentration beside the values) | actives 3.8% (n = 69,000); in the data active = activity change below about -70%, passing the limit was not always enough;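 also: host cells are HeLa cells infected with Toxoplasma gondii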
Each line names hits and unclear results; the compound was inactive in the other large screens.

c1cc(N2CCCC2)nnc1CC1CCCNC1 (centres undefined)	none
Clc1ccc(CCC(Cn2ccnc2)Sc2c(Cl)cccc2Cl)cc1 (centres undefined)	Tg IFNy HTS -86
CC(=O)N(c1ccc(NS(=O)(=O)c2cccs2)cn1)S(=O)(=O)c1cccs1	Tg IFNy HTS -102
FC(F)(F)c1ccc2c(c1)Nc1ccccc1S2	none
O=C(Nc1cccc(Cl)c1)c1ccccn1	none
Cc1ccc(-c2cnc3ccccc3n2)cc1NC(=O)CN1CC(C)OC(C)C1 (centres undefined)	none
CCOCC(=O)N1CC[C@H](OC)[C@@H](Cc2ccccc2)C1	none
COc1ccc2[nH]cc(CCNc3ccc(S(=O)(=O)C4CCCCC4)nn3)c2c1	none
Cc1nnsc1CN(C)Cc1c(C)n(C)n(-c2ccccc2)c1=O	none
C[C@]12CCC3C(CC=C4C[C@@H](O)CC[C@@]43C)C1CCC2[C@]1(C)CCC(=O)O1 (some centres undefined)	none
COC(=O)[C@H](CC(C)C)NC(=O)[C@@H](N)CC(C)C	none
COc1ccc(-c2cc3c(C)nc(N)nc3n(C3CCC(OCCO)CC3)c2=O)cn1 (centres undefined)	Tg IFNy HTS -83
CCSc1nc(CC(=O)NC(CC)c2cnn(C)c2)cs1 (centres undefined)	none
Cn1cnc2cc(C(=O)N3CCC(c4[nH]ncc4-c4ccccc4)CC3)cnc21	none
COC(=O)Nc1nc2ccc(-c3n[nH]c(=O)c4ccccc34)cc2[nH]1	Tg IFNy HTS -102
CCN1c2cc(C)ccc2-n2cccc2C12CCN(C(=O)c1ccccc1Br)CC2	none
COc1cccc(-n2c(=O)c(C(=O)NC3CCCCC3)c(O)c3cccnc32)c1	none
CC1CCN(S(=O)(=O)c2ccc3c(c2)CCC(=O)N3CC(=O)Nc2ccc3c(c2)OCCO3)CC1	Tg IFNy HTS -88.0
COC(=O)[C@@H]1C[C@@H](N(C)C)CN1Cc1cccc(Cn2cccn2)c1	none
Cc1ccccc1NC(=O)c1nnn(Cc2nc(-c3cccc(Cl)c3)oc2C)c1C	none
COc1ccc(OCC(=O)N2CCC3(CC2)Nc2cc(OC)ccc2-n2cccc23)cc1	none
Nc1nnc(CSCc2ccc(Cl)cc2Cl)s1	none
CCOC(=O)C1(CC2CC2)CCN(C(C)CCc2c[nH]c3ccccc23)CC1 (centres undefined)	none
CC1CCN(S(=O)(=O)c2ccc3c(c2)CCC(=O)N3CC(=O)NCc2cccnc2)CC1	none
O=C(CSCCOc1ccccc1)N1CCOCC1	none
COc1cc(-c2noc(-c3ccncc3)n2)cc(OC)c1OC	none
FC(F)(F)c1cc(-c2nnc(N3CCCC3)o2)cc(C(F)(F)F)c1	none
O=C(Cn1ncc2c(N3CCN(c4ccccc4)CC3)ncnc21)NCCC1=CCCCC1	none
Clc1ccc(-c2nc(N3CCc4ccccc43)c3ccccc3n2)cc1	none
CN1CCN(c2ncccc2CNC(=O)COCC2CCCO2)CC1 (centres undefined)	none
COc1ccc(OC)c(NC(=O)N2CCc3nc(-c4ccccc4)sc3C2)c1	none
Cc1ccccc1CSc1ccc(-c2sc(-c3ccc(F)cc3)nc2C)nn1	none
Cc1nc(C(=O)NC(C)c2nc3c(s2)CCCC3)cs1 (centres undefined)	none
COc1cccc2cc(-c3ccccc3)c(=O)oc12	none
COC(=O)Nc1cc(C)n(-c2ccccc2)n1	none
FC(F)(F)c1cccc(CC2CN(Cc3nccs3)CCO2)c1 (centres undefined)	none
CCN1CCN(Cc2ccc(Nc3ncc(F)c(-c4cc(F)c5nc(C)n(C(C)C)c5c4)n3)nc2)CC1	Tg IFNy HTS -78
O=C(NCCN1CCCC1)C1CCN(Cc2cc3ccccc3n2Cc2cccc(Cl)c2)CC1	none
c1ccc(-n2cncn2)c(Cn2cnnc2)c1	none
COc1cccc(S(=O)(=O)N(C)C[C@@H]2OCc3ccccc3-c3c(n(C)c4ccccc34)C(=O)N([C@@H](C)CO)C[C@@H]2C)c1	none
Cc1ccc(S(=O)(=O)Nc2ccc3c(c2)C(=O)N([C@@H](C)CO)C[C@@H](C)[C@H](CN(C)S(=O)(=O)c2cccs2)OCCCC[C@@H](C)O3)cc1	Tg IFNy HTS -103
